# Numbering of substitutions follows the chain as printed.
# Assays:
# Test in all cases: PBM; 200 nM protein, PBS
# Conditions in all cases: dsDNA, one strand shown
# SIX6 [1] = target: T1, SIX6 (Homo sapiens, UniProt O95475 114-200, L167I)
# T1 sequence: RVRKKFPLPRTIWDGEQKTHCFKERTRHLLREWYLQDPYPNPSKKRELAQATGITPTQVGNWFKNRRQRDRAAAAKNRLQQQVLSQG
# SIX6 [2] = target: T2, SIX6 (Homo sapiens, UniProt O95475 114-200, L143V)
# T2 sequence: T1 sequence with L30V, I54L
# SIX6 [3] = target: T3, SIX6 (Homo sapiens, UniProt O95475 114-200, H141N)
# T3 sequence: T1 sequence with H28N, I54L
# SIX6 [4] = target: T4, SIX6 (Homo sapiens, UniProt O95475 114-200, T165P)
# T4 sequence: T1 sequence with T52P, I54L
# SIX6 [5] = target: T5, SIX6 (Homo sapiens, UniProt O95475 114-200, L167M)
# T5 sequence: T1 sequence with I54M
# SIX6 [6] = target: T6, SIX6 (Homo sapiens, UniProt O95475 114-200, L143M)
# T6 sequence: T1 sequence with L30M, I54L
# SIX6 [7] = target: T7, SIX6 (Homo sapiens, UniProt O95475 114-200, L143I)
# T7 sequence: T1 sequence with L30I, I54L
# SIX6 [8] = target: T8, SIX6 (Homo sapiens, UniProt O95475 114-200, T165G)
# T8 sequence: T1 sequence with T52G, I54L
# SIX6 [9] = target: T9, SIX6 (Homo sapiens, UniProt O95475 114-200, T139Q)
# T9 sequence: T1 sequence with T26Q, I54L
# SIX6 [10] = target: T10, SIX6 (Homo sapiens, UniProt O95475 114-200, T165A)
# T10 sequence: T1 sequence with T52A, I54L
# SIX6 [11] = target: T11, SIX6 (Homo sapiens, UniProt O95475 114-200, L167V)
# T11 sequence: T1 sequence with I54V
# SIX6 [12] = target: T12, SIX6 (Homo sapiens, UniProt O95475 114-200)
# T12 sequence: T1 sequence with I54L
# SIX6 [13] = target: T13, SIX6 (Homo sapiens, UniProt O95475 114-200, T165I)
# T13 sequence: T1 sequence with T52I, I54L
Sequence,binding signal (SIX6 [1]),binding signal (SIX6 [2]),binding signal (SIX6 [3]),binding signal (SIX6 [4]),binding signal (SIX6 [5]),binding signal (SIX6 [6]),binding signal (SIX6 [7]),binding signal (SIX6 [8]),binding signal (SIX6 [9]),binding signal (SIX6 [10]),binding signal (SIX6 [11]),binding signal (SIX6 [12]),binding signal (SIX6 [13])
CGCGGCCA,"8.81 upbm affinity estimate (log intensity, higher = more binding, comparable within an allelic series)","8.96 upbm affinity estimate (log intensity, higher = more binding, comparable within an allelic series)","8.88 upbm affinity estimate (log intensity, higher = more binding, comparable within an allelic series)","8.99 upbm affinity estimate (log intensity, higher = more binding, comparable within an allelic series)","8.82 upbm affinity estimate (log intensity, higher = more binding, comparable within an allelic series)","8.81 upbm affinity estimate (log intensity, higher = more binding, comparable within an allelic series)","8.93 upbm affinity estimate (log intensity, higher = more binding, comparable within an allelic series)","8.87 upbm affinity estimate (log intensity, higher = more binding, comparable within an allelic series)","8.91 upbm affinity estimate (log intensity, higher = more binding, comparable within an allelic series)","8.86 upbm affinity estimate (log intensity, higher = more binding, comparable within an allelic series)","8.96 upbm affinity estimate (log intensity, higher = more binding, comparable within an allelic series)","8.84 upbm affinity estimate (log intensity, higher = more binding, comparable within an allelic series)","8.87 upbm affinity estimate (log intensity, higher = more binding, comparable within an allelic series)"
CAGCTGGC,"8.7 upbm affinity estimate (log intensity, higher = more binding, comparable within an allelic series)","8.78 upbm affinity estimate (log intensity, higher = more binding, comparable within an allelic series)","8.72 upbm affinity estimate (log intensity, higher = more binding, comparable within an allelic series)","8.91 upbm affinity estimate (log intensity, higher = more binding, comparable within an allelic series)","8.72 upbm affinity estimate (log intensity, higher = more binding, comparable within an allelic series)","8.61 upbm affinity estimate (log intensity, higher = more binding, comparable within an allelic series)","8.88 upbm affinity estimate (log intensity, higher = more binding, comparable within an allelic series)","8.8 upbm affinity estimate (log intensity, higher = more binding, comparable within an allelic series)","8.91 upbm affinity estimate (log intensity, higher = more binding, comparable within an allelic series)","8.79 upbm affinity estimate (log intensity, higher = more binding, comparable within an allelic series)","8.84 upbm affinity estimate (log intensity, higher = more binding, comparable within an allelic series)","8.73 upbm affinity estimate (log intensity, higher = more binding, comparable within an allelic series)","8.69 upbm affinity estimate (log intensity, higher = more binding, comparable within an allelic series)"
CGATACCC,"11.2 upbm affinity estimate (log intensity, higher = more binding, comparable within an allelic series)","10.2 upbm affinity estimate (log intensity, higher = more binding, comparable within an allelic series)","11.3 upbm affinity estimate (log intensity, higher = more binding, comparable within an allelic series)","9.23 upbm affinity estimate (log intensity, higher = more binding, comparable within an allelic series)","10.4 upbm affinity estimate (log intensity, higher = more binding, comparable within an allelic series)","11 upbm affinity estimate (log intensity, higher = more binding, comparable within an allelic series)","10.4 upbm affinity estimate (log intensity, higher = more binding, comparable within an allelic series)","11.3 upbm affinity estimate (log intensity, higher = more binding, comparable within an allelic series)","11.4 upbm affinity estimate (log intensity, higher = more binding, comparable within an allelic series)","11.2 upbm affinity estimate (log intensity, higher = more binding, comparable within an allelic series)","10.9 upbm affinity estimate (log intensity, higher = more binding, comparable within an allelic series)","11.1 upbm affinity estimate (log intensity, higher = more binding, comparable within an allelic series)","11 upbm affinity estimate (log intensity, higher = more binding, comparable within an allelic series)"
CAGCCCCG,"8.86 upbm affinity estimate (log intensity, higher = more binding, comparable within an allelic series)","8.79 upbm affinity estimate (log intensity, higher = more binding, comparable within an allelic series)","8.86 upbm affinity estimate (log intensity, higher = more binding, comparable within an allelic series)","8.88 upbm affinity estimate (log intensity, higher = more binding, comparable within an allelic series)","8.84 upbm affinity estimate (log intensity, higher = more binding, comparable within an allelic series)","8.78 upbm affinity estimate (log intensity, higher = more binding, comparable within an allelic series)","8.82 upbm affinity estimate (log intensity, higher = more binding, comparable within an allelic series)","8.82 upbm affinity estimate (log intensity, higher = more binding, comparable within an allelic series)","8.98 upbm affinity estimate (log intensity, higher = more binding, comparable within an allelic series)","8.8 upbm affinity estimate (log intensity, higher = more binding, comparable within an allelic series)","8.86 upbm affinity estimate (log intensity, higher = more binding, comparable within an allelic series)","8.8 upbm affinity estimate (log intensity, higher = more binding, comparable within an allelic series)","8.81 upbm affinity estimate (log intensity, higher = more binding, comparable within an allelic series)"
ACGATAGT,"10.4 upbm affinity estimate (log intensity, higher = more binding, comparable within an allelic series)","10 upbm affinity estimate (log intensity, higher = more binding, comparable within an allelic series)","10.4 upbm affinity estimate (log intensity, higher = more binding, comparable within an allelic series)","9.75 upbm affinity estimate (log intensity, higher = more binding, comparable within an allelic series)",,,"10 upbm affinity estimate (log intensity, higher = more binding, comparable within an allelic series)","10.5 upbm affinity estimate (log intensity, higher = more binding, comparable within an allelic series)","10.6 upbm affinity estimate (log intensity, higher = more binding, comparable within an allelic series)","10.4 upbm affinity estimate (log intensity, higher = more binding, comparable within an allelic series)","10.3 upbm affinity estimate (log intensity, higher = more binding, comparable within an allelic series)","10.4 upbm affinity estimate (log intensity, higher = more binding, comparable within an allelic series)","10.3 upbm affinity estimate (log intensity, higher = more binding, comparable within an allelic series)"
AGATAGGG,"10.1 upbm affinity estimate (log intensity, higher = more binding, comparable within an allelic series)","9.56 upbm affinity estimate (log intensity, higher = more binding, comparable within an allelic series)","10.1 upbm affinity estimate (log intensity, higher = more binding, comparable within an allelic series)","9.33 upbm affinity estimate (log intensity, higher = more binding, comparable within an allelic series)",,,"9.71 upbm affinity estimate (log intensity, higher = more binding, comparable within an allelic series)","10.3 upbm affinity estimate (log intensity, higher = more binding, comparable within an allelic series)","10.4 upbm affinity estimate (log intensity, higher = more binding, comparable within an allelic series)","10.1 upbm affinity estimate (log intensity, higher = more binding, comparable within an allelic series)",,"10 upbm affinity estimate (log intensity, higher = more binding, comparable within an allelic series)",
